High-throughput results (PubChem)
PI5P4K alpha inh – PI5P4K alpha (human) kinase inhibition. PI5P4Kalpha enzyme, ADP-Glo luminescence, 60 min; stronger effect = lower value. max response, %. 1.2% of 330,000 active. AID 652105; active = max response of -50% or lower; inconclusive = between -30% and -50%; inactive = -30% or higher; note: value at the top dose of about 77 µM
Target sequence (P48426 whole entry, looked up): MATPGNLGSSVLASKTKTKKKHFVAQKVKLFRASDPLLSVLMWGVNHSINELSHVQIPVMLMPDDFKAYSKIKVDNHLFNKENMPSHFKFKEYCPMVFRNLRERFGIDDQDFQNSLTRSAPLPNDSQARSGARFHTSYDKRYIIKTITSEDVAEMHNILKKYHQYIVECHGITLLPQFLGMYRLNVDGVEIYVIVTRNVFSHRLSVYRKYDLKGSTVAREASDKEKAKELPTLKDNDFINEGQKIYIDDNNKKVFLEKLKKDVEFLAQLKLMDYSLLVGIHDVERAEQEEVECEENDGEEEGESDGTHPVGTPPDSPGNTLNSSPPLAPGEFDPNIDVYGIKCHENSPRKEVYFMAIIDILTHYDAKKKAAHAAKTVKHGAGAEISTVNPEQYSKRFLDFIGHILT
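Quantitative HTS of the MLSMR library against PI5P4Kalpha with substrate. ATP added last at 5 microM final; room temperature, 60 minutes. Remaining ATP depleted, ADP converted and read as luminescence.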
Pol iota inh – DNA polymerase iota (human) inhibition | Pol iota fluorescent replication assay, 10 min | 1% of 390,000 active | AID 588590 | Potency, µM (top dose mostly 115 µM), actives largely listed as inhibitors | Q9UNA4
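Pol iota at 10 nM preincubated 15 min with compounds at room temperature; reaction started with fluorescent substrate, 50 nM final. Fluorescence read kinetically at 0 and 10 min; buffer-only wells as negative control.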
POLB inh – blocks human DNA polymerase beta activity; Pol beta primer extension/strand displacement, fluorescence kinetic; Potency, µM (series often up to 114 µM), usual class: inhibitors; P06746; 1.3% of 340,000 active
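Human Pol beta at 10 nM; strand-displacement substrate 50 nM final. Compound exposure 15 min at room temperature before start, reaction 10 min at room temperature.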
Pol kappa inh-1 – DNA polymerase kappa (human) inhibition. 0.53% of 400,000 active. purified Pol kappa, fluorescent DNA synthesis assay, 10 min. Q9UBT6. AID 588579. Potency, µM (titrated, usually from 107 µM), hits mostly inhibitors
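10 nM Pol kappa preincubated 15 min at room temperature with compounds, then reaction started with substrate at 50 nM final. Fluorescence read kinetically at 0 and 10 min; buffer-only wells served as negative control.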
Pol eta inh-1 – DNA polymerase eta (human) inhibition; Q9Y253; recombinant Pol eta, fluorescent DNA replication assay; Potency, µM (top dose mostly 114 µM), most hits filed as inhibitors; 1.2% of 390,000 active
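Pol eta at 10 nM preincubated with compounds 15 min at room temperature; reaction started with fluorescent substrate (50 nM final) and read kinetically at 0 and 10 min.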
WRN helicase inh-1 – blocks human WRN helicase; 0.46% of 360,000 active; WRN helicase unwinding, fluorescent forked duplex, kinetic; AID 651768; Q14191; Potency, µM (doses to about 114 µM), hits mostly inhibitors; note: nearly all actives have a fitted effect of over 55% in size
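Enzyme (20 nM final) and test compound sit together 15 min at room temperature before substrate addition. Substrate is a single-forked duplex oligonucleotide (100 nM) labelled with fluorophore and quencher, with 2 mM ATP; helicase unwinding raises red fluorescence, read kinetically.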
Pol kappa inh-2 – Pol kappa (human) inhibition, cherry-pick confirmation; shares compounds with Pol eta inh-1; purified Pol-kappa, fluorescent strand-displacement substrate; Potency, µM, usual class: inhibitors; 76% of 920 active; AID 720501
Pol eta inh-2 – Pol eta (human) inhibition, cherry-pick confirmation. shares compounds with Pol eta inh-1. Potency, µM, hits mostly inhibitors. Pol eta primer extension, TAMRA/BHQ fluorescence, 10 min. 64% of 2,600 active
WRN helicase inh-2 – WRN helicase inhibition, cherry-pick retest. shares compounds with WRN helicase inh-1. 63% of 610 active. WRN helicase DNA unwinding, fluorescence kinetic. Potency, µM (titrated, usually from 57.1 µM), most hits filed as inhibitors; note: nearly all actives have a fitted effect of over 65% in size
TO DNA binding – counter-screen for WRN helicase inhibitors: DNA binding; shares compounds with WRN helicase inh-1; thiazole orange DNA binding displacement, fluorescence; Potency, µM (top dose mostly 57.1 µM), usual class: inhibitors; 10% of 610 active; AID 720499;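 note: drop in dye fluorescence marks compound binding to DNA; nearly all actives have a fitted effect of over 60% in size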
BLM helicase inh – blocks human BLM helicase in WRN counterscreen; shares compounds with WRN helicase inh-1; Recombinant BLM helicase DNA unwinding, red fluorescence; Potency, µM (series often up to 57.1 µM), most hits filed as inhibitors; 60% of 610 active; note: nearly all actives have a fitted effect of over 60% in size
Large screens that a line does not name were inactive (follow-up assays come after a bar, where shown). A selection: hits, their analogues and other compounds. The true share with any hit is near 2.8%. Unless noted, calls come from the whole dose curve; as a rule, active = well fitted curve in the direction sought with a large enough effect; inconclusive = small, poorly fitted or top-dose-only effect, or another doubt; inactive = no such curve, though single readings can be large; an effect the other way counts as inactive or inconclusive.

O=c1[nH]c(=O)n(Cc2ccco2)c(O)c1/C=N/N1CCCCC1	Pol iota inh inconclusive, POLB inh inconclusive, Pol kappa inh-1 89µM, Pol eta inh-1 20µM, WRN helicase inh-1 inconclusive | Pol kappa inh-2 24 | Pol eta inh-2 38
O=C(O)Cn1cc(/C=C2\C(=O)NC(=O)N(c3ccc(Br)cc3)C2=O)c2ccccc21	Pol iota inh 32µM, Pol eta inh-1 inconclusive, WRN helicase inh-1 inconclusive | WRN helicase inh-2 inactive | TO DNA binding inactive | BLM helicase inh 17µM
O=C1NC(=O)N(Cc2ccccc2)C(=O)/C1=C/C=C/c1ccco1	PI5P4K alpha inh -53, Pol iota inh 14µM, POLB inh inconclusive, Pol eta inh-1 35µM, WRN helicase inh-1 50µM | Pol eta inh-2 inconclusive
Cc1ccccc1N1C(=O)NC(=O)/C(=C\c2ccc3c(c2)CCCN3Cc2ccccc2)C1=O	PI5P4K alpha inh -65, Pol iota inh inconclusive, POLB inh 25µM, Pol eta inh-1 20µM, WRN helicase inh-1 13µM | Pol eta inh-2 inconclusive | WRN helicase inh-2 inconclusive | TO DNA binding inactive | BLM helicase inh 24µM
NCCc1cc(O)c(O)cc1O	PI5P4K alpha inh -76, Pol iota inh 1.4µM, Pol kappa inh-1 0.71µM, Pol eta inh-1 56µM, WRN helicase inh-1 inconclusive (no result: POLB inh) | Pol eta inh-2 67
CCC1(O)C(=O)OCc2c1cc1n(c2=O)Cc2cc3cc(O)ccc3nc2-1 (stereo not drawn)	PI5P4K alpha inh inconclusive, Pol iota inh 22µM, Pol kappa inh-1 inconclusive, Pol eta inh-1 18µM (no result: POLB inh) | Pol eta inh-2 76
CN1C(=O)C(=Cc2ccccc2OCCOc2ccc([N+](=O)[O-])cc2)C(=O)N(C)C1=O	PI5P4K alpha inh inconclusive, Pol iota inh inconclusive
Nc1nonc1C(=O)N/N=C/c1ccc([N+](=O)[O-])o1	PI5P4K alpha inh inconclusive, Pol iota inh 32µM, POLB inh inconclusive, Pol kappa inh-1 inconclusive, Pol eta inh-1 20µM, WRN helicase inh-1 inconclusive | Pol eta inh-2 inconclusive
Cc1ccc(-c2nnc(Nc3ccc(OC(F)(F)Cl)cc3)c3ccccc23)cc1S(=O)(=O)NC(C)(C)CO	Pol eta inh-1 inconclusive (no result: PI5P4K alpha inh, WRN helicase inh-1)
COc1ccc(N2C(=O)NC(=O)/C(=C\c3ccc([N+](=O)[O-])s3)C2=O)cc1	PI5P4K alpha inh -63, Pol iota inh inconclusive, POLB inh inconclusive, Pol kappa inh-1 50µM, Pol eta inh-1 18µM, WRN helicase inh-1 25µM | Pol eta inh-2 27 | WRN helicase inh-2 22µM | TO DNA binding inactive | BLM helicase inh inactive
C[C@H]1O[C@@H](O[C@H]2[C@@H](O)C[C@H](O[C@H]3[C@@H](O)C[C@H](O[C@H]4CC[C@]5(C)C6CC[C@]7(C)[C@@H](C8=CC(=O)OC8)CC[C@]7(O)C6CC[C@@H]5C4)O[C@@H]3C)O[C@@H]2C)C[C@H](O)[C@@H]1O (stereo partly drawn)	none (no result: PI5P4K alpha inh, Pol iota inh, POLB inh, Pol eta inh-1, WRN helicase inh-1)
Cc1cccc(N(C)S(=O)(=O)c2cc(-c3cnc(C4CC4)o3)ccc2C)c1	Pol iota inh inconclusive (no result: PI5P4K alpha inh, Pol eta inh-1, WRN helicase inh-1)
CCN(C[C@H]1N[C@@](CC)(C(=O)OC)[C@H]2C(=O)N(Cc3ccccc3)C(=O)[C@@H]12)C(=O)Nc1ccc(Cl)cc1	none (no result: POLB inh)
CCOC(=O)N1CCCN(/[N+]([O-])=N/Oc2ccc([N+](=O)[O-])cc2[N+](=O)[O-])CC1	Pol iota inh inconclusive (no result: PI5P4K alpha inh, POLB inh, Pol eta inh-1, WRN helicase inh-1)
CCC(CC)c1nnc(NC(=O)CC(C)c2ccccc2)s1 (stereo not drawn)	none
O=C(CO)C(O)C(O)C(O)CO (stereo not drawn)	PI5P4K alpha inh inconclusive (no result: POLB inh)
COc1ccc(N2C(=O)NC(=O)/C(=C/c3ccc([N+](=O)[O-])s3)C2=O)cc1	PI5P4K alpha inh -77, POLB inh inconclusive, Pol kappa inh-1 18µM, Pol eta inh-1 8.9µM, WRN helicase inh-1 50µM | Pol eta inh-2 30 | WRN helicase inh-2 19µM | TO DNA binding inconclusive | BLM helicase inh 22µM
Cn1cccc1/C=C1\C(=O)NC(=O)N(Cc2ccccc2Cl)C1=O	PI5P4K alpha inh -69, Pol iota inh 20µM, Pol kappa inh-1 32µM, Pol eta inh-1 28µM, WRN helicase inh-1 40µM | Pol eta inh-2 67 | WRN helicase inh-2 inconclusive | TO DNA binding inactive | BLM helicase inh 17µM
Cc1[nH]ccc2c1[nH]c1cc(=O)ccc12	POLB inh inconclusive, Pol kappa inh-1 inconclusive
CN(C(=O)Cc1ccc(Cl)c(Cl)c1)C(CN1CCCC1)c1cccc(N=C=S)c1 (stereo not drawn)	none (no result: PI5P4K alpha inh, Pol iota inh, POLB inh, Pol eta inh-1, WRN helicase inh-1)
C=CCN1C(=O)/C(=C/c2cccs2)C(=O)NC1=S	PI5P4K alpha inh -86, Pol iota inh inconclusive, POLB inh 79µM, Pol eta inh-1 inconclusive, WRN helicase inh-1 0.47µM | Pol eta inh-2 inconclusive | WRN helicase inh-2 inactive | TO DNA binding inactive | BLM helicase inh inconclusive
CC(=O)C(O)C(c1ccccc1)c1c(O)c2ccccc2oc1=O (stereo not drawn)	none (no result: PI5P4K alpha inh, Pol iota inh, POLB inh, Pol eta inh-1, WRN helicase inh-1)
C/C(=C/CCC(C)[C@H]1CC[C@@]2(C)C3=C(CC[C@]12C)[C@@]1(C)CCC(=O)C(C)(C)[C@@H]1CC3)C(=O)O (stereo partly drawn)	Pol eta inh-1 79µM, WRN helicase inh-1 79µM | Pol eta inh-2 inconclusive
CCOc1ccc(NC(=S)N2CCC(NC(=O)c3ccccc3C)CC2)cc1	none
COc1ccc(NC(=O)CCn2cnc3onc(-c4ccc(F)cc4)c3c2=O)cc1OC	Pol iota inh inconclusive (no result: PI5P4K alpha inh, WRN helicase inh-1)
CN1C(=O)/C(=C/c2cccn2-c2ccc3ccccc3c2)C(=O)NC1=S	PI5P4K alpha inh -78, Pol iota inh 8.9µM, POLB inh 22µM, Pol kappa inh-1 32µM, Pol eta inh-1 4µM | Pol eta inh-2 inconclusive
Cc1cc(/C=C2\C(=O)NC(=O)N(c3ccc(Br)cc3)C2=O)c(C)n1C	Pol iota inh inconclusive
CC(C)c1ccc(N2C(=O)NC(=O)/C(=C\C=C\c3ccco3)C2=O)cc1	PI5P4K alpha inh -69, Pol iota inh 8.9µM, POLB inh inconclusive, Pol kappa inh-1 40µM, Pol eta inh-1 20µM, WRN helicase inh-1 inconclusive | Pol eta inh-2 76
